Laboratory results taken from PubChem BioAssay (Tox21).
Values joined by “and” are separate entries in the source; they are usually repeats but may differ in a detail not shown here. Identical values can stand only once. Inconclusive results are not listed. Some compounds were tested as several samples or in several runs, with calls that do not always agree. Active and inactive are the calls of the source. Unless noted, calls follow the shape of the dose curve; as a rule, active = well fitted curve in the direction sought with a large enough effect in the repeat runs; inconclusive = weak or mixed curves; inactive = no such curve, though single readings can be large; an effect the other way counts as inactive or inconclusive.

Tests used:
[1] = qHTS assay for small molecules that induce genotoxicity in human embryonic kidney cells expressing luciferase-tagged ATAD5 (AID 651632); also: nearly all actives have a fitted effect of over 15% in size; also: potency is read from the fitted curve at half-maximal effect
Outline: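 Luminescent reporter readout, HEK293T ATAD5-luc line: 16 hr drug exposure (37C, 5% CO2) followed by Amplite, 30 min RT.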

[2] = qHTS assay for small molecule agonists of the p53 signaling pathway - cell viability (AID 651633; calls by dose curve; also: nearly all actives have a fitted effect of over 30% in size; also: potency is read from the fitted curve at half-maximal effect)
Outline: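 Viability counter-read: CellTiter-Glo luminescence (30 min, room temperature) in the same p53RE-bla plates. These plates had been exposed to compounds for 16 h at 37 C.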

[3] = qHTS assay for small molecules that induce genotoxicity in human embryonic kidney cells expressing luciferase-tagged ATAD5 - cell viability (AID 651634; calls by dose curve; also: nearly all actives have a fitted effect of over 25% in size; also: potency is read from the fitted curve at half-maximal effect)
Outline: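 Viability read: CellTiter-Fluor fluorescence, 30 min at 37C. Cells: HEK293T, luciferase-tagged ATAD5. Exposure: 15.5 hr, 37C, 5% CO2, compound or DMSO vehicle.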

[4] = qHTS assay for small molecule disruptors of the mitochondrial membrane potential - cell viability (AID 720634; calls by dose curve; also: nearly all actives have a fitted effect of over 20% in size; also: potency is read from the fitted curve at half-maximal effect)
Outline: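 HepG2, 1 hr compound, 37 C. ATP luminescence via CellTiter-Glo, 30 min RT, same well as m-MPI.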

[5] = qHTS assay to test for compound auto fluorescence at 590 nm (red) in HepG2 cells (AID 720674)
Outline: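 1 hr compound incubation on HepG2 cells, 37 C, 5% CO2; plate read ex 540 nm / em 590 nm; intensities reported as Rose Bengal sodium equivalents.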

[6] = qHTS assay to test for compound auto fluorescence at 535 nm (green) in HepG2 cells (AID 720675)
[7] = qHTS assay to test for compound auto fluorescence at 460 nm (blue) in HEK293 cells (AID 720678)
Outline: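 HEK293 cells (2,000 per well, medium with 10% dialyzed FBS) attached for 4-5 hr at 37C, then received compound and stood overnight at 37C, 5% CO2. Blue fluorescence was read at Ex/Em 405/460 nm and expressed relative to triamterene.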

[8] = qHTS assay to test for compound auto fluorescence at 590 nm (red) in HEK293 cells (AID 720679)
Outline: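 HEK293 cells (2,000/well, medium with 10% dialyzed FBS) attached for 4-5 hr at 37C, received 23 nL compound and were incubated overnight at 37C, 5% CO2. Red fluorescence was then read at 540/590nm Ex/Em, referenced to Rose Bengal sodium.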

[9] = qHTS assay to test for compound auto fluorescence at 535 nm (green) in HEK293 cells (AID 720680)
[10] = qHTS assay to test for compound auto fluorescence at 460 nm (blue) in HEK293 cell free culture (AID 720681)
Outline: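 Blue fluorescence (Ex 405/Em 460 nm, triamterene-equivalent) was read immediately after pin transfer of compound or DMSO into medium (DMEM, 10% FBS) without cells.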

[11] = qHTS assay to test for compound auto fluorescence at 535 nm (green) in HEK293 cell free culture (AID 720682)
Outline: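 Green-channel intensity (Ex/Em 485/535 nm) was recorded from compound-treated wells containing only DMEM with 10% FBS. Fluorescein provided the equivalency standard.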

[12] = qHTS assay to test for compound auto fluorescence at 590 nm (red) in HEK293 cell free culture (AID 720683)
Outline: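 Red-channel autofluorescence of compounds in culture medium (DMEM, 10% FBS), no cells, measured at 540/590 nm. Rose Bengal sodium is the reference fluorophore for equivalence.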

[13] = qHTS assay to test for compound auto fluorescence at 460 nm (blue) in HepG2 cell free culture (AID 720685)
Outline: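 Compound (23 nL) or DMSO pinned into cell-free MEM with 10% FBS; blue fluorescence read at 405/460 nm excitation/emission, expressed as auto-fluorescence equivalency to triamterene.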

[14] = qHTS assay to test for compound auto fluorescence at 535 nm (green) in HepG2 cell free culture (AID 720686)
[15] = qHTS assay to test for compound auto fluorescence at 460 nm (blue) in HepG2 cells (AID 720687)
Outline: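 Blue-channel autofluorescence (Ex/Em 405/460 nm, triamterene-equivalent) was measured after 1 hr compound exposure at 37 C, 5% CO2. Cells were HepG2, plated overnight at 37 C in MEM plus 10% FBS.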

[16] = target: Glucocorticoid receptor (Homo sapiens) (UniProt P04150); assay: qHTS assay to identify small molecule agonists of the glucocorticoid receptor (GR) signaling pathway (AID 720691; active = well fitted activation curve with a large enough effect in the signal ratio in the repeat runs, not every such curve was filed as active; the % refers to the signal ratio)
Glucocorticoid receptor (Homo sapiens), sequence (P04150 whole entry, looked up): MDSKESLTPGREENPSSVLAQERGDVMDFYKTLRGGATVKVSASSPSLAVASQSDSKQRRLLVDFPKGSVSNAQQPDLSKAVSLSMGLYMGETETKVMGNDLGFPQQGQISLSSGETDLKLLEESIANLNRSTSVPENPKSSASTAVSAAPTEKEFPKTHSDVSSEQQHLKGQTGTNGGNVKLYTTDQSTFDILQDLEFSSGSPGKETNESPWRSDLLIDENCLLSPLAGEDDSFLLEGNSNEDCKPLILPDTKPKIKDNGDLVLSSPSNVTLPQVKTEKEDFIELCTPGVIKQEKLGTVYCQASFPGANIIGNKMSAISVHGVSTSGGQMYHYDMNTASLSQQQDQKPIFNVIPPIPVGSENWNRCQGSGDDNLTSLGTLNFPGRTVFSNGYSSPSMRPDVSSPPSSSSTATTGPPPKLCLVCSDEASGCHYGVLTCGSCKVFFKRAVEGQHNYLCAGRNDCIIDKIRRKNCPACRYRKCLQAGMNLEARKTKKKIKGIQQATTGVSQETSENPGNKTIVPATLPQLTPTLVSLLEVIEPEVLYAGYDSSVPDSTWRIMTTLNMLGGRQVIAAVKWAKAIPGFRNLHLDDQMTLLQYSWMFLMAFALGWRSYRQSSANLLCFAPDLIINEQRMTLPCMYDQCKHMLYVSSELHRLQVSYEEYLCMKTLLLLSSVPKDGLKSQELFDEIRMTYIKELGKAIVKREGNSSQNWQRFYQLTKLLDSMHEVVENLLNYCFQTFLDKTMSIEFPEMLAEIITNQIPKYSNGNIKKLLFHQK
Outline: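 qHTS in GR-bla HeLa cells: 4 h settling at 37 C/5% CO2, 18 h compound incubation at 37 C, 2 h LiveBLAzer B/G FRET substrate at room temperature, fluorescence intensity measured.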

[17] = target: Glucocorticoid receptor (Homo sapiens) (UniProt P04150); assay: qHTS assay to identify small molecule antagonists of the glucocorticoid receptor (GR) signaling pathway (AID 720692; active = well fitted inhibition curve with a large enough effect in the signal ratio in the repeat runs, not every such curve was filed as active; the % refers to the signal ratio; also: potency is read from the fitted curve at half-maximal effect)
Outline: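 Inhibition of glucocorticoid signalling is measured in HeLa cells with a GRE-controlled beta-lactamase reporter; cells are co-treated with compound and 5 nM dexamethasone (final) for 18 h before FRET substrate readout.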

[18] = qHTS assay for small molecule disruptors of the mitochondrial membrane potential (AID 720635); also: potency is read from the fitted curve at half-maximal effect
Outline: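 Mitochondrial membrane potential tracked with Mito-MPS dye, red aggregates (ex 540/em 590 nm) against green monomers (ex 490/em 535 nm). Compound treatment 1 hr at 37C, dye 30 min in HepG2.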

[19] = qHTS assay to test for compound auto fluorescence at 590 nm (red) in HepG2 cell free culture (AID 720684)
Outline: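 Steps: dispense MEM/10% FBS medium, no cells; pin compound or DMSO vehicle; read red channel, Ex/Em 540/590 nm. Output given as Rose Bengal sodium equivalents.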

Measured: Potency

CC(C)COC(=O)c1ccccc1C(=O)OCC(C)C
not listed: [18] | [19]
inactive: all other assays above

COc1ccc(C=O)cc1OC
not listed: [5] | [16] | [17] | [18] | [19]
inactive: all other assays above

Oc1ccc(Cl)cc1Cc1ccccc1
active: [2] 55.1 µM | [4] 13.3 µM and 21.7 µM and 15.4 µM | [18] 5.96 µM and 2.43 µM and 1.55 µM
not listed: [3] | [5] | [16] | [17]
inactive: all other assays above

CC(C)(c1ccccc1)c1ccc(O)cc1
48.2 µM (active) and inactive: [4]
active: [18] 3.04 µM and 3.86 µM | [17] 48.6 µM and 54.9 µM
not listed: [2] | [16] | [19]
inactive: all other assays above

ClC(Cl)(Cl)c1ccccc1
not listed: [18] | [19]
inactive: all other assays above

COC(=O)Nc1nc2ccccc2[nH]1
not listed: [18] | [19]
inactive: all other assays above

CS(=O)(=O)NC(=O)c1cc(Oc2ccc(C(F)(F)F)cc2Cl)ccc1[N+](=O)[O-]
not listed: [4] | [5] | [16] | [17] | [18]
inactive: all other assays above

OC(c1ccc(Cl)cc1)(c1cncnc1)c1ccccc1Cl (stereo not given)
active: [17] 49 µM
not listed: [4] | [18] | [19]
inactive: all other assays above

CC(C)(c1ccccc1)c1ccc(O)c(C(C)(C)c2ccccc2)c1
active: [2] 13.6 µM and 30.6 µM | [3] 60.6 µM | [18] 1.52 µM and 2.43 µM
not listed: [4] | [16] | [17]
inactive: all other assays above

CC(C)=CC1C(C(=O)OCN2C(=O)C3=C(CCCC3)C2=O)C1(C)C (stereo not given)
active: [18] 29.8 µM and 54.5 µM
not listed: [4] | [5] | [17] | [19]
inactive: all other assays above

[Cl-].[Cl-].[Cl-].[Fe+3]
not listed: [1] | [2] | [4] | [16] | [17] | [18] | [19]
inactive: all other assays above

C=C(C)C#N
not listed: [4] | [16] | [17] | [18] | [19]
inactive: all other assays above

C[C@]12CC[C@H]3[C@@H](CCC4=CC(=O)CC[C@@H]43)[C@@H]1CC[C@@H]2O
active: [17] 3.01 µM and 4.25 µM and 6.85 µM
not listed: [5] | [16] | [18] | [19]
inactive: all other assays above

CCCCCCCCCc1ccc(O)cc1
active: [4] 17.4 µM
not listed: [2] | [3] | [16] | [17] | [18] | [19]
inactive: all other assays above

CC(C)(O)C(=O)Nc1ccc([N+](=O)[O-])c(C(F)(F)F)c1
active: [18] 15.7 µM and 17.8 µM
not listed: [4] | [16] | [17]
inactive: all other assays above

CCC[CH2][Sn]([Cl])([Cl])[CH2]CCC
active: [2] 2.2 µM and 969 nM | [3] 694 nM and 34.4 nM
not listed: [4] | [16] | [17] | [18] | [19]
inactive: all other assays above

CC(C)(c1ccc(OCC2CO2)cc1)c1ccc(OCC2CO2)cc1 (stereo not given)
active: [2] 61.9 µM and 61.1 µM | [17] 49 µM
not listed: [4] | [18]
inactive: all other assays above

COP(=S)(OC)SCn1nnc2ccccc2c1=O
not listed: [4] | [16] | [17] | [18]
inactive: all other assays above

Clc1ccccc1-c1nnc(-c2ccccc2Cl)nn1
active: [1] 30.4 µM
not listed: [2] | [4] | [5] | [16] | [17] | [18]
inactive: all other assays above

C[N+](C)(C)CC(=O)O
not listed: [5] | [16] | [17] | [18]
inactive: all other assays above

CCOP(=O)(OCC)OCC
not listed: [5] | [18]
inactive: all other assays above

COc1ccc(CO)cc1
not listed: [1] | [18]
inactive: all other assays above

CCOP(=S)(OCC)SCSC(C)(C)C
not listed: [5] | [16] | [17] | [18]
inactive: all other assays above

Cl
not listed: [1] | [2] | [4] | [16] | [17] | [18]
inactive: all other assays above

CC1CC(=O)O1 (stereo not given)
not listed: [1] | [5] | [19]
inactive: all other assays above

CC1=C(C(=O)Nc2ccccc2)SCCO1
not listed: [1] | [5] | [18]
inactive: all other assays above
